A selection: hits, their analogues and other compounds. The true share with any hit is near 3.8%.
tim10-1 inh – tim10-1 yeast growth inhibition. actives 2.2% (n = 330,000). inhibition, % at 20 µM. AID 463190. S. cerevisiae tim10-1 ts strain growth, BacTiter-Glo, 24 h;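 active = inhibition of at least 40%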;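 also: mutant grown at 25 °C; 0% = DMSO wells with yeast and 100% = wells holding no yeast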
TIM10 inh – inhibits growth of TIM10 yeast strain. S. cerevisiae TIM10 strain growth, BacTiter-Glo luminescence, 24 h. inhibition, % at 10 µM. actives 1.4% (n = 330,000);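 active = inhibition of 40% or more at the single tested concentration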;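 also: wild-type TIM10 isogenic control strain grown at permissive 25 °C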
tim23-1 inh – growth inhibitors of tim23-1 mutant yeast; S. cerevisiae tim23-1 growth, BacTiter-Glo luminescence, 24 h; actives 1.3% (n = 330,000); inhibition, % at 20 µM;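 active = growth inhibition of the mutant yeast at or above 50%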;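 also: temperature-sensitive mutant grown at 25 °C; plate controls were DMSO-treated mutant yeast for no effect and medium wells lacking yeast for full effect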
PfHsp90 yeast 2 – reduces growth (ATP signal) of yeast expressing P. falciparum Hsp90; S. cerevisiae expressing PfHsp90, BacTiter-Glo ATP, 48 h; yeast lacking PDR1 and PDR3 efflux regulators; inhibition, % at 9.4 µM; actives 0.32% (n = 310,000);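 active = every replicate shows inhibition above about 80%, whatever the replicate mean, limit read from the data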;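 also: 0% = DMSO neutral controls and 100% = 20 µM radicicol positive controls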
Beta2AR agonist – agonists of human beta-2 adrenergic receptor inducing internalization. response, % (no concentration beside the values). Am2.2-beta2AR cells, FAP receptor internalization, flow cytometry. P07550. AID 504454. actives 0.43% (n = 340,000);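 active = response above a set limit, near 3 SD of response in nonfluorescent compounds, cut at about 42% in these data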
Target sequence (P07550 whole entry, looked up): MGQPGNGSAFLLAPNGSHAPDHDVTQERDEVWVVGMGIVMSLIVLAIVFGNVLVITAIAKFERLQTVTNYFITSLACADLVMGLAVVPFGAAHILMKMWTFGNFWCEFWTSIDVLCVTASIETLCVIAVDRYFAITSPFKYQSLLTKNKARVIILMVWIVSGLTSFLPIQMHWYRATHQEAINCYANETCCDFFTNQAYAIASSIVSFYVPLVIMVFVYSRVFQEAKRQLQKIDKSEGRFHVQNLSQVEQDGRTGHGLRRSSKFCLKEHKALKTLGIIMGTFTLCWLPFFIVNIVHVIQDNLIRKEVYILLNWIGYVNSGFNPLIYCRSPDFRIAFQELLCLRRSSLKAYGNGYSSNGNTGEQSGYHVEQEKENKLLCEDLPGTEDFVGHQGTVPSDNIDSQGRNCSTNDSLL
tim10-1 conf – confirmation of tim10-1 mutant yeast growth inhibitors | inhibition, % at 20 µM | shares compounds with tim10-1 inh | S. cerevisiae tim10-1 ts strain growth, BacTiter-Glo, 24 h | actives 56% (n = 7,400);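 active = inhibition of yeast growth at or above a set limit in either of two repeat tests at 20 µM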;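 also: tim10-1 mutant grown at permissive 25 °C to find synthetic lethal compounds; 0% = DMSO yeast wells and 100% = medium wells without yeast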
Starred values were filed as active, the others as inactive; / = no result given.

SMILES | tim10-1 inh | TIM10 inh | tim23-1 inh | PfHsp90 yeast 2 | Beta2AR agonist | tim10-1 conf
C/C(=N\Nc1cc(Cl)nc(C)n1)c1ccccc1 | 41.0* | 11.5 | 15.8 | / | -7.2 | 38.7*
CCOC(=O)/C(C#N)=C1\SS/C(=C(/C#N)C(=O)OCC)S1 | 41.0* | 12.6 | 21.2 | / | / | 35.7*
Cc1cc(C(=O)C(C)OC(=O)c2ccc(NC(=O)CC#N)cc2)c(C)n1-c1ccccc1 (stereo not given) | 42.3* | 26.2 | 33.8 | -21.7 | 8.3 | 19.1
Cc1cccc(NC(=S)NNC(=O)c2csc(C(C)C)c2)c1 | 44.4* | 33.7 | 10.0 | 11.8 | -6.7 | 28.4
CCOC(=O)/C(C#N)=C1/CCCCCN1C | 0.4 | 7.3 | 8.9 | -23.1 | 3.5 | /
Cc1ccc(S(=O)(=O)NNC(=O)c2ccc3ccccc3n2)cc1 | 16.5 | -22.5 | 22.1 | -7.4 | -1.9 | /
O=C(Cc1cccc(F)c1)N1CCOCC1 | / | / | / | 0.1 | 0.7 | /
O=C(CCN1CCc2ccccc2C(c2ccccc2)C1)c1ccc2c(c1)OCCO2 (stereo not given) | 55.9* | 7.3 | 32.6 | 137.7* | 3.5 | 56.3*
COc1ccccc1N1CN(S(=O)(=O)c2ccc(C)cc2)c2nc3ccccc3nc21 | 14.4 | 4.1 | 14.8 | / | 4.7 | /
COc1ccc(-c2cn3c(C)c(C(=O)Nc4ccncc4)sc3n2)cc1 | 5.5 | 0.8 | 9.4 | 11.5 | 19.1 | /
COc1ccc(C(=O)O/N=C(\N)c2ccccc2Cl)cc1OC | 62.9* | 29.4 | 31.4 | 20.7 | 6.4 | 52.5*
O=C(Nc1ccc(Cl)c(Cl)c1)c1ccncc1 | 27.5 | 13.9 | 9.7 | 3.6 | -4.4 | /
CC(C)(C)[C@H]1CCC(=O)N([C@H](CN=[N+]=[N-])Cc2ccccc2)CC1 | 40.9* | 19.0 | 36.0 | -12.1 | -2.2 | 24.0
O=C(Nc1nc(-c2ccccn2)cs1)c1ccc(Cl)s1 | 51.1* | -0.4 | 35.2 | 65.6 | -18.0 | 30.4
CC(=O)Nc1ccc(NC(=O)C(C)Oc2ccc(Cl)cc2Cl)cc1 (stereo not given) | 36.5 | 30.1 | 39.8 | -7.6 | -4.9 | /
COc1ccc(/C=N/NC(=O)c2cc(C34CC5CC(CC(C5)C3)C4)[nH]n2)cc1OC | 27.7 | 25.6 | 37.8 | 1.2 | 7.9 | /
Clc1ccc(-n2nnnc2CN2CCOCC2)cc1Cl | 20.2 | -13.7 | 5.2 | -0.6 | -3.2 | /
CCN1C[C@@H]2[C@@H]3C(=O)N(C)C(=O)[C@@H]3[C@](C)(C1=O)N2C(=O)c1ccc(C(F)(F)F)cc1 | / | / | / | -11.8 | -3.2 | /
Cc1oc(-c2ccc(Cl)cc2)nc1CS(=O)CC(=O)NC1CCCCC1 (stereo not given) | 40.3* | 32.0 | 41.5 | 7.4 | -2.2 | 33.0*
COc1ccc(CCC(=O)OCC(=O)NCc2ccccc2)cc1 | 12.1 | -2.6 | 11.1 | 34.2 | -5.1 | /
Cc1ccc(C(c2nnnn2CCc2ccccc2)N2CCSCC2)cc1 (stereo not given) | 31.0 | 34.1 | 24.1 | 1.4 | -0.5 | /
O=C(COc1ccc(Br)cc1)N(Cc1ccco1)C1CCS(=O)(=O)C1 (stereo not given) | 9.5 | -5.2 | -7.8 | -26.1 | -3.4 | /
COc1ccc(CCNC(=O)/C(C#N)=C/c2cccc(OCc3ccccc3)c2)cc1OC | 20.4 | 10.6 | 34.4 | -24.1 | 21.8 | /
Clc1ccc(C2Nc3cccc4cccc(c34)N2)cc1 | 10.7 | 10.9 | 32.9 | -17.5 | 6.3 | /
C[C@@]12C(=O)Nc3ccc(Cl)cc3C(=O)N1[C@H]1c3cc(Cl)ccc3OC[C@@H]1[C@@H]2c1ccccc1 | 20.0 | 21.8 | 34.2 | -36.8 | 2.1 | /
SMILES | tim10-1 inh | TIM10 inh | tim23-1 inh | PfHsp90 yeast 2 | Beta2AR agonist | tim10-1 conf
O=C(O)Cc1coc2ccc3ccccc3c12 | 43.8* | 16.6 | 41.2 | / | 2.7 | 48.4*
COc1ccc(S(=O)(=O)NC(C(=O)OCC(=O)Nc2ccc(N3CCOCC3)cc2)C(C)C)cc1 (stereo not given) | / | / | / | 8.7 | 5.4 | /
Cc1nc([N+](=O)[O-])c(NCCO)n1Cc1ccccc1 | 2.2 | 12.2 | 26.1 | -4.3 | -0.2 | /
COc1cc(NC(=O)CSc2nnnn2C2CCCC2)cc(OC)c1 | 97.2* | 4.1 | -3.5 | 4.4 | -5.4 | -1.9
O=C(c1ccc2c(c1)N(Cc1ccccc1)CCS2)N1CCCCC1 | 43.2* | 19.1 | 36.5 | -4.7 | 24.4 | 26.2
O=[N+]([O-])CC(c1ccccc1)P(=O)(c1ccccc1)c1ccccc1 (stereo not given) | 40.6* | 0.4 | 28.3 | -7.1 | -5.2 | 14.5
O=c1cc(-c2ccccc2)[nH]n1-c1ccc([N+](=O)[O-])cc1 | 42.6* | 22.9 | 25.2 | 1.7 | 20.9 | 29.5
Cc1cccc(CCNC(=O)c2cccc3c2C(=O)N(C2CCCCC2)C3)c1 | 52.3* | 15.5 | 38.8 | -4.3 | -10.5 | 16.0
Cc1cc(Sc2ccc([N+](=O)[O-])cn2)ccc1Br | -14.6 | -6.5 | -3.4 | -6.1 | -1.1 | /
COc1ccc(C(=O)c2cnc(/N=C/N(C)C)s2)cc1 | 44.3* | 27.7 | 14.6 | / | -18.2 | 36.5*
N/C(=N\OC(=O)CSc1ccccc1)c1cccc([N+](=O)[O-])c1 | 42.1* | 24.1 | 30.5 | -3.0 | 6.3 | 40.3*
C/C=C(/C)C(=O)O[C@@H]1[C@H](OC(C)=O)c2c(ccc3ccc(=O)oc23)OC1(C)C | 27.5 | 16.3 | 40.6 | 3.4 | -5.3 | /
CC(C)CC(=O)Nc1nnc(SCC(=O)NC2CCCCC2)s1 | -8.1 | -5.3 | -14.5 | 6.5 | -6.9 | /
COc1ccc(Br)cc1[C@H]1[C@@H]2C=CCC[C@@]2(C)C(=O)N1Cc1ccccc1 | 43.9* | 7.0 | 6.3 | -25.3 | 18.0 | 37.5*
Cc1ccccc1OCc1n[nH]c(=S)n1Cc1ccccc1 | 47.3* | 24.1 | 35.8 | -41.4 | -277.8 | 21.5
CCCn1cnc2c(sc3nc4c(cc32)CSC(C)(C)C4)c1=O | 41.1* | 32.0 | 28.6 | -29.8 | -13.5 | 7.5
COc1ccc(OCC(O)CN2CC(C)OC(C)C2)cc1 (stereo not given) | 1.8 | -4.5 | 6.7 | -8.0 | -7.6 | /
CC(=O)O[C@]1(C(C)=O)CC[C@H]2[C@@H]3C=CC4=CC(=O)C=C[C@]4(C)[C@H]3CC[C@@]21C | 40.5* | 10.1 | 34.0 | -10.8 | -1.3 | 5.2
COC(=O)CC(NC(=O)c1cccs1)c1ccc(OC)c(OC)c1 (stereo not given) | 2.5 | -5.8 | -0.3 | 6.1 | 10.4 | /
CCC(C)c1ccccc1NC(=O)COC(=O)C1=COCCO1 (stereo not given) | -5.5 | -3.7 | 1.1 | -112.3 | -3.0 | /
COc1ccc(-c2[nH]c(-c3ccc4c(c3)OCO4)nc2-c2ccccc2)cc1 | 53.8* | 22.1 | 48.5 | 58.7 | -4.2 | 28.2
C=CCc1c(C)nc(-c2ccccc2)nc1N/N=C/c1ccccc1 | 45.8* | 33.4 | 35.7 | 11.7 | -7.2 | 31.8*
COCCCNC(=S)N1CCN(c2nc(-c3ccccc3)cs2)CC1 | 40.0* | 5.8 | 35.7 | -25.5 | -3.3 | 13.4
O=C(NCCc1ccc(Cl)cc1)C1CCN(S(=O)(=O)c2cccs2)CC1 | 49.7* | 36.4 | 15.4 | 24.9 | -13.0 | 39.8*

Screening data deposited in PubChem BioAssay by several laboratories.
